Screens deposited in PubChem BioAssay by National Center for Advancing Translational Sciences (NCATS).
The list is not random: actives were taken first. Their share in the collection is about 6.6%.
KB-V1 cytotox: KB-V1 MDR subline cytotoxicity | Potency, µM (doses to about 46.1 µM), hits mostly cytotoxic | KB-V1 MDR cells viability, CellTiter-Glo, 72 h | 400,000 compounds, 3.4% hits; further: on the % scale 0 is the no-effect control and ±100 the full control effect; nearly all actives have a fitted effect of over 60% in size
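Cells of the MDR subline KB-V1 are plated, dosed with compound at multiple concentrations, and incubated 72 h at 37 degrees C; CellTiter-Glo is then added and luminescence read after 10 min.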
HT1080 IDH1KD tx: HT-1080 IDH1 knockdown cell toxicity (counter line); 360,000 compounds, 2% hits; AID 686971; Potency, µM (titrated, usually from 46.1 µM), for inactives: at the highest dose activity, negative = toxicity, hits mostly cytotoxic; HT-1080 IDH1 knockdown viability, ATP luminescence, 48 h;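 further: 0% = DMSO wells and -100% = cell-free medium wells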
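In this qHTS, HT-1080 cells depleted of IDH1 are exposed for 48 h at 37 °C to compound titrations. Toxicity is scored from CellTiter-Glo luminescence, with DMSO as full viability and medium alone as none.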
TGFb SMAD3 inh: TGF-b pathway inhibition; HepG2 CAGA-GFP TGF-b/SMAD3 reporter, GFP fluorescence, 18 h; TGF-beta stimulated, 500 pg/mL final; Potency, µM (titrated, usually from 46.1 µM), for the others: top-dose activity, negative = inhibition, most hits filed as inhibitors; 410,000 compounds, 1.2% hits; AID 588855; further: on the % scale 0 is the no-effect control and ±100 the full control effect; nearly all actives have a fitted effect of over 65% in size
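Cell-based qHTS in HEPG2 carrying a CAGA-GFP Smad reporter; compounds added before 500 pg/mL final TGF-beta, 18 h incubation at 37 degrees C, GFP fluorescence quantified per cell by imaging cytometry.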
KB-3-1 tox: kills parental KB-3-1 adenocarcinoma cells; Potency, µM (doses to about 46.1 µM), hits mostly cytotoxic; AID 1347075; 400,000 compounds, 1.4% hits; KB-3-1 viability, CellTiter-Glo ATP luminescence, 72 h; further: on the % scale 0 is the no-effect control and ±100 the full control effect; nearly all actives have a fitted effect of over 60% in size
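KB-3-1 cells, DMEM (no phenol red) + 10% FBS; compound by pin transfer, 72 h, 37 °C. Readout: CellTiter-Glo luminescence after 10 min. Data normalized, curve-fitted.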
HepG2 tox: counter-screen for TGF-b inhibitors: cytotoxicity in HepG2 cells; AID 588856; 410,000 compounds, 0.76% hits; HepG2 CAGA-GFP viability, ATP luminescence, 18 h; Potency, µM (series often up to 46.1 µM), for the others: at the highest dose activity change, negative = cytotoxicity, most hits filed as cytotoxic
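HepG2 CAGA-GFP cells (1000/well, DMEM with 1% FBS) received compound, then TGF-beta at 500 pg/mL final, and were incubated 18 hours at 37 degrees C. Viability was read by CellTiter-Glo luminescence. Media-only wells were set as complete cell-killing and DMSO as no toxicity.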
HT1080NT lethal: kills 2HG-producing HT-1080-NT fibrosarcoma cells | HT-1080-NT fibrosarcoma viability, CellTiter-Glo ATP luminescence, 48 h | Potency, µM (series often up to 46.1 µM), for the others: at the top dose activity, negative = less viability, usual class: cytotoxic | 360,000 compounds, 1.6% hits;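 further: NT is the 2HG producing partner of a matched IDH1 knockdown line; 0% = DMSO-treated cells and -100% = media-only wells without cells; nearly all actives have a fitted effect of over 55% in size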
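Read-out is CellTiter-Glo luminescence after 10 minutes at room temperature, following 48 hours' compound treatment of HT-1080-NT cells (750 cells/well, RPMI, 5% FBS, 37 degrees C).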
* = called active by the depositor; i = inactive; ? = inconclusive; . = no result shown. The call rests on the fitted dose curve; in most records, active means well fitted curve in the direction sought with a large enough effect; inconclusive means small, poorly fitted or top-dose-only effect, or another doubt; inactive means no such curve, though single readings can be large; an effect the other way counts as inactive or inconclusive. Potency means the concentration at half of the fitted maximal effect.

SMILES	KB-V1 cytotox	HT1080 IDH1KD tx	TGFb SMAD3 inh	KB-3-1 tox	HepG2 tox	HT1080NT lethal
Cn1c(SCC(=O)N2CCCC2)nc2ccccc21	i	9.7%	-1.9%	i	-8.9%	2.7%
N#CC1=C(N)N2C(=C(C#N)C13CCN(Cc1ccccc1)CC3)Nc1ccccc12	i	-18.8%	7.7%	i	-12.0%	-0.8%
CCCCn1nc(NC(=O)c2cccc(Cl)c2)c2cc3ccc(C)cc3nc21	i	.	27.6%	i	1.4%	.
O=C(Nc1ccccc1Cl)Nc1ccccc1Cl	i	19.1%	8.0%	i	6.1%	-18.7%
O=C(CSc1nnnn1-c1ccccc1)Nc1ccccc1	i	5.4%	-0.5%	i	-8.8%	9.8%
CCCCC(=O)NC(c1ccc(N(CC)CC)cc1)c1ccc2cccnc2c1O (configuration not stated)	?	?	?	4.61µM*	-47.2%	?
O=C1c2ccccc2C(=O)C12OC2c1ccc(Cl)cc1Cl (configuration not stated)	?	?	?	?	20µM*	20.6µM*
COc1cc(NS(=O)(=O)c2ccc(Br)s2)cc(OC)c1	16.4µM*	-26.3%	-2.8%	?	-10.3%	-27.1%
C=CCSc1cc(C)nc2c(-c3ccccc3)cnn12	8.2µM*	-16.5%	-12.9%	?	-26.0%	-16.0%
CC(C)(C)c1ccc(C(=O)N2CC(=O)Nc3ccc(F)cc3C2c2ccc(F)cc2)cc1 (configuration not stated)	?	.	?	18.4µM*	-16.4%	.
CC(C)(C)n1ncc2c(=O)n(Cc3ccc(F)c(C(F)(F)F)c3)cnc21	.	.	?	.	-12.3%	.
COc1ccc(NS(=O)(=O)c2ccccc2C(=O)O)cc1	i	.	.	?	.	.
CC(C)CNc1ncnc2c1ncn2[C@H]1CN(Cc2ccc(-c3ccccc3)cc2)C[C@@H](CO)O1	?	?	?	?	-26.2%	18.4µM*
Cc1ccc(CN(Cc2cccn2-c2nnc(N3CCCC3=O)s2)C(=O)Nc2ccccc2Cl)cc1	i	.	-18.3%	i	-25.0%	.
O=C(Cc1cccc2ccccc12)NCC(=O)N1CCN(Cc2cccc(C(F)(F)F)c2)CC1	i	-22.5%	11.2µM*	?	-35.6%	-23.3%
CC(=O)c1cccc(NS(=O)(=O)c2cc(-c3onc(C)c3C)ccc2C)c1	?	.	-7.4%	14.6µM*	-26.4%	.
Cc1[nH]n(-c2ccccc2)c(=O)c1/C=N/N1C(=O)c2cccc3cccc(c23)C1=O	7.31µM*	?	?	?	-62.5%	?
CCOc1ccc(NC(=O)c2cccc(OC(=S)N3CCC(C)CC3)c2)cc1	18.4µM*	6.4%	-11.3%	i	-61.8%	17.9%
COc1ccc(C(=O)OCC2CC(c3ccccc3)=NO2)cc1OC (configuration not stated)	i	11.1%	-27.4%	i	-9.8%	10.6%
CCOC(=O)c1c2c(n(Cc3ccccc3)c1C)C(=O)C(=O)c1ccccc1-2	3.26µM*	?	?	2.91µM*	-106.3%	23.1µM*
CCOC(=O)N1CCN(CC(O)COc2ccc(OC)cc2C(C)(C)C)CC1 (configuration not stated)	3.66µM*	-2.5%	-1.5%	i	-2.0%	7.6%
COc1cccc(-c2cc3nc(NCCCN(C)C)n(C)c(=O)c3s2)c1	i	?	?	i	-77.8%	?
COc1cc(OC)c(OC)cc1/C=c1\[nH]c(=O)/c(=C/c2cc(OC)c(OC)cc2OC)[nH]c1=O	i	.	?	?	-23.7%	.
O=c1[nH]nc(Br)c(=O)n1C(c1ccccc1)c1ccccc1	23.1µM*	-9.7%	-22.0%	?	-6.2%	-6.3%
O=C(Nc1cccc(NC(=O)c2cccs2)c1)c1ccco1	14.6µM*	1.6%	22.7%	i	2.0%	0.1%
SMILES	KB-V1 cytotox	HT1080 IDH1KD tx	TGFb SMAD3 inh	KB-3-1 tox	HepG2 tox	HT1080NT lethal
FC(F)Oc1ccc(NC(=S)NCc2ccccc2)cc1Cl	?	?	?	?	-49.0%	?
O=C1C(=C(I)I)c2ccccc2-c2ccccc21	14.6µM*	5.17µM*	6.31µM*	?	11.2µM*	?
CCOc1ccc(C(=O)OCC(=O)Nc2cccnc2Cl)cc1OCC	18.4µM*	-7.4%	-3.5%	i	8.3%	4.3%
CCn1c(SCC(=O)N(C(C)C)C(C)C)nnc1-c1cc2ccccc2cc1O	3.66µM*	-17.6%	2.7%	?	-5.8%	-1.5%
COc1cc(CN2CCN(Cc3ccc4cc(F)ccc4n3)CC2CCO)cc(OC)c1 (configuration not stated)	i	-18.0%	3.3%	i	-10.1%	-21.2%
O=C1CN(C(=O)c2ccccc2)C(c2ccccc2)c2cc(F)ccc2N1 (configuration not stated)	i	-5.2%	-5.7%	i	-3.9%	-1.6%
CN1CCc2c(sc(NC(=O)c3ccc(S(=O)(=O)N4CCCC4)cc3)c2C(N)=O)C1	i	24.5%	-12.8%	i	-3.5%	18.5%
CC(=O)N(C(C)=O)N1C(=O)C2C3c4ccccc4C(c4ccccc43)C2C1=O (configuration not stated)	?	13µM*	?	i	-21.2%	20.6µM*
Cc1cc2oc(=O)c(CC(=O)O)c(C)c2c2occ(C(C)(C)C)c12	i	1.3%	1.5%	i	1.6%	3.9%
FC(F)(F)c1cccc(NC(=S)NCc2ccc(Cl)cc2)c1	?	?	10µM*	?	15.8µM*	?
CC1CCN(CC(=O)Nc2cccc(C(=O)Nc3cccc(C(F)(F)F)c3)c2)CC1	i	23.1µM*	?	?	-55.5%	16.4µM*
CCOC(=O)c1ccc(OCC2c3cc(OC)c(OC)cc3CCN2C(=O)c2ccc(S(=O)(=O)N3CCCC3)cc2)cc1 (configuration not stated)	?	.	0.6%	i	-12.5%	.
CSc1nc2ccccc2cc1/C=C(\C#N)c1ccc(Cl)c(Cl)c1	i	-6.2%	16.9%	i	-13.8%	-5.1%
